PfHsp90 yeast 2 = growth inhibition of PfHsp90-expressing yeast, primary screen, antimalarial PfHsp90 inhibitor project, S. cerevisiae, BacTiter-Glo luminescence, single point, set 2; BacTiter-Glo ATP, 48 h; yeast lacking PDR1 and PDR3 efflux regulators; inhibition, % at 9.4 µM; actives 0.32% (n = 310,000);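 active = every replicate shows inhibition above about 80%, whatever the replicate mean, limit read from the data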;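 also: 0% = DMSO neutral controls and 100% = 20 µM radicicol positive controls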
tim10-1 inh = growth inhibitors of tim10-1 mutant yeast, primary screen, luminescence, uHTS | S. cerevisiae tim10-1 ts strain growth, BacTiter-Glo, 24 h | inhibition, % at 20 µM | actives 2.2% (n = 330,000);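 active = inhibition of at least 40%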;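 also: mutant grown at 25 °C; 0% = DMSO wells with yeast and 100% = wells holding no yeast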
tim23-1 inh = growth inhibitors of tim23-1 mutant yeast, primary screen, luminescence, uHTS. S. cerevisiae tim23-1 growth, BacTiter-Glo luminescence, 24 h. inhibition, % at 20 µM. actives 1.3% (n = 330,000). AID 463212, 2010;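 active = growth inhibition of the mutant yeast at or above 50%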;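 also: temperature-sensitive mutant grown at 25 °C; plate controls were DMSO-treated mutant yeast for no effect and medium wells lacking yeast for full effect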
TIM10 inh = growth inhibitors of isogenic TIM10 control yeast, primary screen, counter-screen for tim10-1 yeast inhibitor project, luminescence, uHTS | S. cerevisiae TIM10 strain growth, BacTiter-Glo luminescence, 24 h | inhibition, % at 10 µM | actives 1.4% (n = 330,000);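 active = inhibition of 40% or more at the single tested concentration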;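 also: wild-type TIM10 isogenic control strain grown at permissive 25 °C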
Mot1-301 SUMO = yeast Mot1-301 growth rescue at high temperature, primary screen, SUMOylation pathway inhibitor project, S. cerevisiae, ATP luminescence, 38.5C; S. cerevisiae Mot1-301 growth rescue; percent above DMSO median, 100 means doubled; growth rescue, % at 18.8 µM; actives 1% (n = 320,000);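 active = every valid replicate shows activation above 250% relative to neutral control wells; inactive = the rest, any valid replicate at or below 250%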;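 also: OY570 slx delta 5 strain wells were the positive control but not used for scaling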
Yeast Mot1 SUMO = growth restoration of Mot1-301 yeast on galactose, dose response, SUMO pathway inhibitor project, whole organism, S. cerevisiae, ATP luminescence, cherry-picked samples | shares compounds with Mot1-301 SUMO | S. cerevisiae Mot1-301 galactose growth, 24 h; -100 = growth of slx-deleted rescue strain | growth activity, percent, % at 42 µM | 2,300 tested, under 10 active | AID 493004, 2010;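 active = Signal drops as the depositor expects, and the fitted half-maximal dose is no more than ten times the top valid tested dose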;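 also: more negative values mean stronger growth rescue toward the control strain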
tim10-1 conf = growth inhibitors of tim10-1 mutant yeast, confirmation, single concentration, luminescence, S. cerevisiae; S. cerevisiae tim10-1 ts strain growth, BacTiter-Glo, 24 h; shares compounds with tim10-1 inh; inhibition, % at 20 µM; actives 56% (n = 7,400);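 active = inhibition of yeast growth at or above a set limit in either of two repeat tests at 20 µM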;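 also: tim10-1 mutant grown at permissive 25 °C to find synthetic lethal compounds; 0% = DMSO yeast wells and 100% = medium wells without yeast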
TIM10 conf = growth inhibitors of wild-type TIM10 yeast, confirmation, counter-screen for tim10-1 synthetic lethality project, single concentration, luminescence, S. cerevisiae; S. cerevisiae tim10 strain growth, BacTiter-Glo luminescence, 24 h; shares compounds with TIM10 inh; actives 63% (n = 4,600); inhibition, % at 10 µM;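 active = inhibition of yeast growth at or above a set limit in either of two replicates at 10 µM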;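 also: this counterscreen used the strain with wild-type TIM10; 0% = yeast with DMSO and 100% = medium wells lacking yeast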
tim23-1 confirm = tim23-1 mutant yeast growth inhibitors, confirmation, luminescence, single concentration; shares compounds with tim23-1 inh; S. cerevisiae tim23-1 growth, BacTiter-Glo luminescence, 24 h; inhibition, % at 20 µM; actives 83% (n = 4,400); AID 463218, 2010;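 active = inhibition above about 39% in either of two replicate wells at 20 µM, limit read from the data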;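 also: temperature-sensitive tim23-1 mutant grown at 25 °C; 0% = DMSO wells with yeast and 100% = medium wells without yeast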
The depositor's hits bear a star; · = no result shown. Shown are actives, neighbours in structure and some others; about 4.4% of the full set was active somewhere.

SMILES	PfHsp90 yeast 2	tim10-1 inh	tim23-1 inh	TIM10 inh	Mot1-301 SUMO	tim10-1 conf	others
CCOC(=O)c1c(N)sc2c(O)c(Br)ccc12	-37.8	49.5*	51.8*	53.2*	5.5	50.1*	TIM10 conf=46.7*;tim23-1 confirm=-24.1
O=C(COC(=O)c1ccc([N+](=O)[O-])s1)c1ccc[nH]1	-22.0	63.0*	63.7*	79.5*	516.2*	70.8*	Yeast Mot1 SUMO=-2.9;TIM10 conf=84.4*;tim23-1 confirm=58.2*
Cc1ccccc1/C(N)=N/OC(=O)c1ccc(F)cc1	-6.8	43.6*	73.7*	72.6*	7.0	42.8*	TIM10 conf=55.8*;tim23-1 confirm=66.6*
O=C(N=Nc1c(O)[nH]c2ccccc12)c1cc(NS(=O)(=O)c2cccs2)cc(NS(=O)(=O)c2cccs2)c1	·	11.2	-21.5	-8.0	-9.3	·
O=C(O)c1cc(NN=Nc2cccc(S(=O)(=O)O)c2)cc([N+](=O)[O-])c1	-13.1	1.0	-3.5	3.2	-18.4	·
CCN(CC)S(=O)(=O)c1ccc(S(=O)(=O)N(Cc2ccccn2)Cc2ccco2)cc1	-10.1	-6.6	25.2	16.9	-13.1	·
CCOc1ccccc1N1CCN(C(=S)Nc2ccc(S(=O)(=O)Nc3ncccn3)cc2)CC1	3.4	9.7	2.1	5.3	-5.5	·
Cc1[nH]n(C(N)=S)c(=O)c1N=Nc1ccc([N+](=O)[O-])cc1Cl	-23.1	45.1*	57.6*	22.5	4.1	51.7*	tim23-1 confirm=66.8*
C/C(N)=C(/C#N)C(=O)CSc1nc2cc(Cl)ccc2s1	·	50.1*	54.5*	43.8*	11.9	46.1*	TIM10 conf=37.4*;tim23-1 confirm=55.8*
Nc1cc(Cl)nc(N/N=C/c2c(O)ccc3ccccc23)n1	-2.9	49.8*	66.1*	44.5*	-23.4	38.3*	TIM10 conf=-9.2;tim23-1 confirm=70.0*
O=C1Nc2ccccc2/C1=C/c1ccc([N+](=O)[O-])cc1	-18.3	55.9*	74.4*	80.8*	476.9*	61.7*	Yeast Mot1 SUMO=-0.4;TIM10 conf=80.8*;tim23-1 confirm=59.4*
C[N+]1(C)CC[C@H](OC(=O)[C@@](O)(c2ccccc2)C2CCCC2)C1	-27.5	-4.1	·	-4.8	2.6	·
COc1ccc(C(=O)Nc2ccccc2C(=O)Nc2ccncc2)cc1	21.9	20.9	30.3	15.5	147.0	·
O=C(Nc1cc([N+](=O)[O-])ccc1F)C1CCN(S(=O)(=O)c2cccs2)CC1	·	7.7	1.7	-0.8	7.9	·
O=Nc1c(-c2cccc([N+](=O)[O-])c2)nc2ncccn12	·	91.3*	89.1*	83.8*	556.1*	91.2*	Yeast Mot1 SUMO=-0.1;TIM10 conf=98.0*;tim23-1 confirm=72.8*
COc1ccc(SN=C2C(C)=CC(=O)C=C2C)cc1	91.2*	70.9*	75.0*	91.3*	8.7	73.0*	TIM10 conf=96.4*;tim23-1 confirm=74.5*
S=C(NCc1ccco1)N1CCN(Cc2ccc(Cl)cc2Cl)CC1	-8.5	50.9*	70.3*	47.6*	41.1	53.5*	TIM10 conf=43.0*;tim23-1 confirm=61.5*
CCN(CC)c1ccc(/C=N/N(c2ccccc2)c2ccccc2)c(O)c1	0.4	9.3	7.1	2.4	-5.9	·
CCCCCCc1cc2cc(C(=O)NC)c(=N)oc2cc1O	-14.9	30.5	25.7	15.5	-24.5	·
C=C(C)C(=O)OC1(C(F)(F)F)Oc2cc(C)ccc2NC1=O (centres undefined)	·	55.9*	65.8*	47.7*	363.2*	52.2*	Yeast Mot1 SUMO=-1.5;TIM10 conf=41.4*;tim23-1 confirm=77.8*
C=CCSc1nsc(NC(=O)Nc2ccc(F)cc2)n1	-0.7	61.7*	77.6*	66.2*	-18.2	73.5*	TIM10 conf=65.4*;tim23-1 confirm=78.0*
O=C(COC(=O)CNC(=O)c1ccccc1F)NC1CC1	-6.9	0.3	8.5	2.9	13.8	·
COC(=O)c1ccc(/C=C(\C#N)C(=O)NC(C)c2ccccc2)cc1 (centres undefined)	-14.6	64.3*	66.5*	61.3*	-22.3	62.2*	TIM10 conf=57.5*;tim23-1 confirm=58.0*
CC1=CC(=O)C=C(C)C1=NOc1ccc([N+](=O)[O-])cc1	-34.8	62.0*	56.8*	46.7*	-29.1	65.5*	TIM10 conf=38.0*;tim23-1 confirm=69.2*
Cn1c(SCC(=O)N/N=C/c2ccc([N+](=O)[O-])s2)nnc1-c1ccc(Cl)cc1	105.3*	23.4	61.9*	80.8*	957.8*	·	Yeast Mot1 SUMO=0.3;TIM10 conf=-23.1;tim23-1 confirm=65.2*
SMILES	PfHsp90 yeast 2	tim10-1 inh	tim23-1 inh	TIM10 inh	Mot1-301 SUMO	tim10-1 conf	others
Cc1cccc2nc(-c3ccco3)oc(=O)c12	-4.2	28.3	13.0	-10.8	-0.2	·
Cc1ccc(F)cc1NS(=O)(=O)c1ccc(Cl)s1	-3.5	39.9	50.6*	27.6	377.9*	·	Yeast Mot1 SUMO=0.5;tim23-1 confirm=49.8*
Cc1ccc(S(=O)(=O)N2CCN(C(=O)c3ccnn3C)CC2)cc1C	11.9	-2.5	-14.0	-0.4	0.8	·
FC(F)(F)c1ccccc1/C=N/n1c(C2CCCCC2)n[nH]c1=S	-196.4	48.4*	50.8*	32.9	9.9	33.0*	tim23-1 confirm=51.1*
CCCC(=O)Nc1ccc(Sc2ccc([N+](=O)[O-])cc2)cc1	3.8	42.5*	51.3*	54.5*	373.6*	25.2	Yeast Mot1 SUMO=0.1;TIM10 conf=41.2*;tim23-1 confirm=43.0*
CC(=O)c1ccc(NC(=O)COC(=O)CC2CC3CCC2C3)cc1 (centres undefined)	-14.5	-1.9	38.6	10.0	-9.8	·
Cc1ccc2c(CC(=O)NNC(=O)c3ccccc3O)coc2c1	·	3.3	18.1	9.0	15.8	·
O=C(NC(=S)N1CCc2ccccc21)c1ccc(Br)o1	·	62.3*	63.6*	67.3*	32.9	56.5*	TIM10 conf=57.1*;tim23-1 confirm=66.3*
Cc1cccc(OCc2nnc(SCC(=O)N3c4ccccc4CC3C)n2C)c1C (centres undefined)	-19.7	39.5	54.4*	44.4*	399.8*	·	Yeast Mot1 SUMO=0.2;TIM10 conf=-2.0;tim23-1 confirm=42.2*
O=C(NCC1CCCN1S(=O)(=O)c1cccs1)c1cccc([N+](=O)[O-])c1 (centres undefined)	-26.1	8.9	20.4	-0.4	13.0	·
CS(=O)(=O)/C(C#N)=C\c1cnc(S(=O)(=O)c2ccccc2)s1	·	36.7	22.3	9.2	-14.8	·
Cc1ccc(N=c2ssnc2Cl)cc1	93.1*	64.4*	66.0*	27.0	470.7*	63.2*	Yeast Mot1 SUMO=-0.8;tim23-1 confirm=90.2*
